Each structure is given as a SMILES string. Results filed as inconclusive are left out. Calls of active or inactive are those of the source.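 The calls were made as follows, unless noted: active = growth inhibition above 25% in both replicates, a cutoff set 3 SD above the mean; inconclusive = above 25% in only one replicate; inactive = the rest.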

These results are taken from PubChem BioAssay.

A short description of test [1]: reducers of endogenous Her2 protein level, primary screen, SKBR3 breast tumor cells, AlphaScreen, ATP viability (AID 461;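 active = Her2 level under about 52% in both replicate screens, with viability over 70% of control, limit read from the data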;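 as to Her2 level: lower value means less Her2 protein in the cells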;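 as to viability: percent of carrier control wells set as 100% viability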). The settings on record: 18-24 h, measured here: SKBR3 viability, ATP luminescence, at 10 µM.
The target of test [2] is Receptor tyrosine-protein kinase erbB-2 (Homo sapiens) (UniProt P04626). The test is described as above. The settings on record: 18-24 h, at 10 µM, stronger effect = lower value.
Sequence of Receptor tyrosine-protein kinase erbB-2 (Homo sapiens) (P04626 whole entry, looked up): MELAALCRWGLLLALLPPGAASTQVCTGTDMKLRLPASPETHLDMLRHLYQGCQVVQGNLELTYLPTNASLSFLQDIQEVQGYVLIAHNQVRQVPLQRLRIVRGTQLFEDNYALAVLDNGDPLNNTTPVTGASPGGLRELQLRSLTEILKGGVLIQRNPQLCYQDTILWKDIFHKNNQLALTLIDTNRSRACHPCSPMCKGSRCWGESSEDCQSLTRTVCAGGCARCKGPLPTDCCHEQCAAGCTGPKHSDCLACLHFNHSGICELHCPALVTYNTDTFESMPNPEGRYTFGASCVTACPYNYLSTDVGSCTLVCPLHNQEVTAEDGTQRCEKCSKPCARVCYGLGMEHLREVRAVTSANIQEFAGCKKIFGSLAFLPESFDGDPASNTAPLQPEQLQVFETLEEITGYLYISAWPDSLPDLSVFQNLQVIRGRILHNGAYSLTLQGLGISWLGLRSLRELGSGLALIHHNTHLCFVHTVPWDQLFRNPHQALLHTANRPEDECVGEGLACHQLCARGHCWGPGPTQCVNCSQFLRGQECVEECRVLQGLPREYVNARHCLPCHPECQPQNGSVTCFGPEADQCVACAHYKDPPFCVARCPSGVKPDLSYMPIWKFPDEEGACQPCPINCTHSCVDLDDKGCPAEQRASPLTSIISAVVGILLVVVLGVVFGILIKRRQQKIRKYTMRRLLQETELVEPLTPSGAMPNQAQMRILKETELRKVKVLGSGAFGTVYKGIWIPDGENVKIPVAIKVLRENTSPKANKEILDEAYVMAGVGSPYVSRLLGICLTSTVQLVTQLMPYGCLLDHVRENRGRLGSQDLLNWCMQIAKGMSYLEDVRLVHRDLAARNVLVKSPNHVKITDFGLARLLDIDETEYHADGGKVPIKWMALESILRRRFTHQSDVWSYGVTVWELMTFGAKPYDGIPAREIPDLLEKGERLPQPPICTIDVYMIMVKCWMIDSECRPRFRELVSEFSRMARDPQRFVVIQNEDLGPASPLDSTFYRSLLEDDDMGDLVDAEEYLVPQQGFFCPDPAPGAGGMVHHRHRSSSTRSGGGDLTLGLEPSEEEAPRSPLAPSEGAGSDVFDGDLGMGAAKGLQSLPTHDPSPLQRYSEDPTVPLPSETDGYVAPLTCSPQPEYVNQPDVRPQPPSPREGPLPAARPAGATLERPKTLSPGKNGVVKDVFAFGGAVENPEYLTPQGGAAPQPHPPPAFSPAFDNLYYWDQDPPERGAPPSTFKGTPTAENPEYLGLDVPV
The nature of test [3]: SK-BR-3 cell growth inhibitors, pilot screen, 24 h, human (AID 572;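 active = viability at or below 10% of carrier control in both of two separate runs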;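 also: compound exposure lasted between 18 and 24 h rather than exactly 24 h; 100% = carrier-treated control wells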). The settings on record: SK-BR-3 viability, CellTiter-Glo luminescence, at 10 µM, stronger effect = lower value. In general terms: In ATP-based viability assays light output follows the ATP content of the culture.
Test [4] in a line: HUVEC growth inhibition – cell-based, human, primary screen (AID 575;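 active = viability at or below 30% in both replicate assays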;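 also: 100% = median of untreated cell wells with 0.1% DMSO on each plate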). The settings on record: HUVEC proliferation, CellTiter-Glo luminescence, 72 h; at 10 µM; stronger effect = lower value.
Test [5] in a line: growth inhibitors of H69AR lung tumor, primary screen, human, duplicate replicates (AID 580;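 active = viability at or under a set limit in both replicates, limit being median viability minus 3 SD, cut at about 48% in these data, passing the limit was not always enough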;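 also: 100% = mean luminescence of untreated wells and 0% = no signal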). The settings on record: H69AR lung tumor cells viability, ATP luminescence, 72 h; at 10 µM; stronger effect = lower value.
Test [6] is described as follows: reversal of MRP1-mediated doxorubicin resistance, pilot screen, H69AR cells, doxorubicin co-treatment (AID 601;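 active = viability loss from added drug above about 55%, and viability with drug at most 40%, in both replicates, limit read from the data, passing the limit was not always enough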). The settings on record: CellTiter-Glo, 72 h, at 10 µM; for differential viability (reversal): stronger effect = higher value.
Test [7] in a line: 384-well plate pilot, post-Golgi transport modulator project, inhibition of yeast transport mutant growth (AID 636; in the data active = inhibition above about 31%). The settings on record: absorbance 615 nm, about 18 h, stronger effect = higher value.
Test [8] can be described thus: growth suppression of yeast trafficking mutant, preliminary HTS, modulators of trafficking downstream of Golgi apparatus project, 1536-format plate, OD 615 nm (AID 637; in the data active = inhibition above about 30%). The settings on record: yeast transport mutant growth, absorbance 615 nm, 18 h; stronger effect = higher value.
The nature of test [9]: OD615 S. cerevisiae growth inhibition, permissive medium, pilot counter-assay, permissive growth control for S. cerevisiae lifespan shortening project (AID 705). The settings on record: OD615, 24 h, at 10 µM, stronger effect = higher value.
A short description of test [10]: Restrictive medium S. cerevisiae growth inhibition, OD615, pilot screen of yeast lifespan reduction project, restrictive growth control (AID 706;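 active = growth inhibition above a set limit, 3 SD over mean compound inhibition, in both replicates, cut at about 43% in these data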;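 also: modified DeaD lifespan yeast strain shifted to restrictive glucose medium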). The settings on record: OD615, 48 h, at 10 µM, stronger effect = higher value.
Test [11] in a line: viability gain of MRP-1-high H69AR cells under doxorubicin, pilot screen, MRP-1 activator project, CellTiter-Glo, duplicate (AID 807;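 active = viability increase at or above a cutoff of the median across tested compounds plus 3 SD, cut at about 8.5% in these data, passing the limit was not always enough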;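 also: compound pretreatment 18-22 h then 72 h combined with doxorubicin; 0% = doxorubicin alone and 100% = vehicle without doxorubicin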). The settings on record: H69AR viability with doxorubicin, CellTiter-Glo luminescence; at 10 µM; stronger effect = higher value.
A short description of test [12]: growth suppression of beta-catenin knockout HCT116, pilot screen, human colon tumor cells (AID 823;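 active = cell viability at or below a set limit in both duplicate runs, the limit being the all-compound median minus 4 SD, cut at about 23% in these data, passing the limit was not always enough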;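 also: 0% = wells killed by 20 µM Hyamine and 100% = untreated DMSO cell wells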). The settings on record: CellTiter-Glo, 60 h, at 10 µM, stronger effect = lower value.
Test [13] can be described thus: growth suppression of PTEN-deleted HCT116, pilot screen, cell-based, HCT116 clonal line, CellTiter-Glo (AID 824;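 active = viability at or below 27.92% in each of two runs, the all-compound median minus 4 SD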;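 also: 0% = 20 µM Hyamine control and 100% = vehicle cell control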). The settings on record: 60 h, at 10 µM, stronger effect = lower value.
Test [14] can be described thus: inhibitors of the yeast RAM network, pilot screen, dse1pr::URA3 reporter, 5-FOA selection (AID 869;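 active = inhibition over a set limit, the all-compound mean plus 3 SD, in both replicate runs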;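 also: 0% = DMSO wells with no growth and 100% = 10 µM 1-NA-PP1 with full growth; RAM network block rescues cells from 5-FOA so hits raise OD615 growth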). The settings on record: S. cerevisiae dse1pr::URA3 5-FOA growth, OD615, 2 d; at 10 µM; stronger effect = higher value; strain carries analog-sensitive mutant Cbk1 kinase.
The nature of test [15]: RAM signaling pathway blockade in yeast – S. cerevisiae, Pdr1DBD-CYC8 efflux-inhibited sensitized strain, primary screen (AID 1298;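 active = RAM network inhibition above 8.4% in each of two replicates, 3 SD over the compound average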;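 also: 0% = DMSO untreated cells without growth and 100% = 10 µM 1-NA-PP1 full growth; higher means more yeast growth rescued from 5-FOA killing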). The settings on record: S. cerevisiae cbk1-as DSE1-URA3 strain, 5-FOA growth OD615, 2 d; at 50 µM; stronger effect = higher value.
The mark [16] stands for this setting: H69AR cells + 2 uM doxorubicin, measured here: viability with 2 uM doxorubicin, stronger effect = lower value.
Where [17] appears, read: H69AR cells, compound alone cytotoxicity.

The viability is a read-out of living cells in per cent, often relative to untreated cells. The inhibition is the relative decrease from the control value, in per cent. In the case of `COc1cccc(-c2nc(CS(=O)(=O)CC(=O)NCc3ccc(Cl)cc3)c(C)o2)c1`, the viability in test [1] is 72.5%; in test [3], 72.5% (inactive); in test [4], 42.8% (inactive); in [5] it was 87.9% (inactive); in [6] (setting [16]), 77.8%; in [6] (setting [17]), 87.9%. Moreover, the viability in [12] is 87.1% (inactive); in test [13], 89.3% (inactive). In test [2], the Her2 level is 71% (inactive). Besides, the differential viability (reversal) in [6] (H69AR cells + 2 uM doxorubicin) was 10.1% (inactive). The inhibition is 0.4% (inactive) in test [7], -2.3% (inactive) in test [8] and 2.36% (inactive) in test [14]. For the same compound, the growth inhibition in [9] was -8.85% (inactive); in test [10], -2.68% (inactive). Also, in test [11], the viability increase is -3.55% (inactive). Further, in [15], the RAM network inhibition was 5.41% (inactive).
In the case of `Cc1cc(C)c(C(=O)Nc2ccc(S(=O)(=O)Nc3onc(C)c3C)cc2)c(C)c1`, the viability was 110% in test [1]; 110% (inactive) in test [3]; 79.5% (inactive) in test [4]; 93.4% (inactive) in test [5]; 86.9% in test [6] (setting [16]); 93.4% in [6] (setting [17]). Further, the viability in [12] was 93.3% (inactive); in test [13], 95.3% (inactive). For the same compound, in test [2], the Her2 level is 100% (inactive). Also, the differential viability (reversal) in [6] (H69AR cells + 2 uM doxorubicin) is 6.5% (inactive). Besides, the inhibition in test [7] is -6.27% (inactive); in [8] it was -1.48% (inactive); in test [14], 2.68% (inactive). The growth inhibition is -15% (inactive) in test [9] and -9.75% (inactive) in test [10]. Besides, the viability increase in test [11] was 2.97% (inactive). For the same compound, in [15], the RAM network inhibition is 10.4% (inactive).
Regarding `O=C(O)C1CCCN(S(=O)(=O)c2ccc(Cl)s2)C1` (stereo not given), the viability in [1] is 91%; in [3], 91% (inactive); in [4] it was 102% (inactive); in test [5], 93.1% (inactive); in test [6] (setting [16]), 88.6%; in [6] (setting [17]), 93.1%. In addition, the viability in test [12] is 100% (inactive); in test [13] it was 102% (inactive). Besides, the Her2 level in test [2] was 124% (inactive). The differential viability (reversal) in [6] (H69AR cells + 2 uM doxorubicin) was 4.47% (inactive). Besides, the values for the inhibition in test [7], in test [8] and in test [14] were -4.8% (inactive), 0.5% (inactive) and 2.21% (inactive), respectively. The growth inhibition was -4.79% (inactive) in [9] and 7.83% (inactive) in test [10]. Also, the viability increase in [11] was 0.34% (inactive). The RAM network inhibition in [15] was 0.99% (inactive).
For the compound `CCN(CCCNS(=O)(=O)c1ccc2c(c1)oc(=O)n2C)c1cccc(C)c1`, the viability in test [1] is 88%; in test [3] it was 88% (inactive); in test [4] it was 106% (inactive); in test [5], 90.1% (inactive); in [6] (setting [16]), 84.5%; in test [6] (setting [17]), 90.1%. Besides, the viability in test [12] is 87.2% (inactive); in test [13], 89.5% (inactive). Besides, in test [2], the Her2 level is 100% (inactive). Further, the differential viability (reversal) in test [6] (H69AR cells + 2 uM doxorubicin) was 5.6% (inactive). The results for the inhibition in [7], in [8] and in test [14] were -0.38% (inactive), 1.33% (inactive) and 0.695% (inactive), respectively. Besides, the growth inhibition in test [9] is -12% (inactive); in [10], -10.2% (inactive). Further, in [11], the viability increase was -3.21% (inactive). Further, the RAM network inhibition in test [15] is 7.59% (inactive).
For `CCN(CC)Cc1c(C(=O)OC)nnn1-c1nonc1N`, the viability in [1] is 87%; in test [3] it was 87% (inactive); in [4] it was 99.6% (inactive); in test [5] it was 106% (inactive); in test [6] (setting [16]), 92.1%; in test [6] (setting [17]), 106%. Also, the viability in [12] was 94.2% (inactive); in test [13], 102% (inactive). In [2], the Her2 level was 95.5% (inactive). Moreover, the differential viability (reversal) in test [6] (H69AR cells + 2 uM doxorubicin) was 13.6% (inactive). Besides, the values for the inhibition in test [7], in test [8] and in [14] were -7.4% (inactive), -3.33% (inactive) and 0.645% (inactive), respectively. The growth inhibition was -0.575% (inactive) in test [9] and -3.39% (inactive) in [10]. In test [11], the viability increase is -2.07% (inactive). The RAM network inhibition in test [15] was 0.53% (inactive).
